Source: PubChem BioAssay
Pf apPOL block = Pf-apPOL DNA polymerase inhibition. Recombinant Pf-apPOL, molecular beacon fluorescence, 1.5 h. actives 0.25% (n = 210,000). inhibition, % at 10 µM. AID 1794808
mHTT CaM bind = mHTT-calmodulin interaction abrogation; P42858; AlphaScreen His-mHTT/GST-CaM binding, luminescence; inhibition, % at 15 µM; actives 3.6% (n = 190,000); AID 1671202;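 further: 0% = both proteins with DMSO and 100% = one protein alone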
* = called active by the depositor. An excerpt weighted towards active compounds, which were near 3.5% of everything screened. No stated cut-off is given here; in the data, active means inhibition above about 50%; inactive means the rest.

How did COc1cccc(C(=O)N2CCC3(CC2)CC(=O)c2ccccc2O3)c1OC do in these assays?
Pf apPOL block: -3; mHTT CaM bind: 6

How did O=C(Nc1ccccc1)N1CCC(n2c(-c3ccco3)nc3cccnc32)C1 (stereo not drawn) do in these assays?
Pf apPOL block: 0; mHTT CaM bind: 1

Results for O=C1CN(S(=O)(=O)c2ccc(Br)cc2)c2ccccc2N1 ?
Pf apPOL block: -155; mHTT CaM bind: -5

Results for Cc1cccc(-c2cc3n(n2)CCCN(C(=O)COc2ccc(Cl)cc2)C3)c1 ?
Pf apPOL block: 3; mHTT CaM bind: 83*

How did CCOc1ccc(S(=O)(=O)Nc2ccc(I)cc2)cc1 do in these assays?
Pf apPOL block: -16; mHTT CaM bind: -17

What do the screens show for `CC(C)CN1CCn2cc(C(=O)N3CCN(c4ccc(Cl)cc4)CC3)nc2C1`?
Pf apPOL block: -9; mHTT CaM bind: 92*

What do the screens show for `Cc1cc(C)cc(N2C(=O)CSC23C(=O)Nc2ccc(Br)cc23)c1` (stereo not drawn)?
Pf apPOL block: -10; mHTT CaM bind: 56*

What do the screens show for `CC(C)CC(=O)N1CCc2c(c(C(=O)NCc3ccccc3)nn2C)C1`?
Pf apPOL block: -7; mHTT CaM bind: 18

What do the screens show for `Cc1cc(C2C(C#N)=C(N)N(c3cccnc3)C3=C2C(=O)CCC3)c(C)s1` (stereo not drawn)?
Pf apPOL block: -4; mHTT CaM bind: -2

What do the screens show for `OC(CCN1CCCCC1)c1ccc(-c2ccccc2)cc1` (stereo not drawn)?
Pf apPOL block: -4

What do the screens show for `COc1ccccc1N1CCN(C(=O)CSc2ccc(C)cc2)CC1`?
Pf apPOL block: -8; mHTT CaM bind: 19

How did N#Cc1c(-c2ccccc2)cc(Nc2ccc(Cl)cc2)n2c1nc1ccccc12 do in these assays?
Pf apPOL block: -8

Results for O=C(NCc1ccc(F)cc1)c1ccn2c(-c3ccccc3)nnc2c1 ?
Pf apPOL block: -6; mHTT CaM bind: -3

How did CN(C)CCCN(C(=O)c1nc2ccccc2s1)c1nc2c(Cl)cccc2s1 do in these assays?
Pf apPOL block: 11; mHTT CaM bind: 25

What do the screens show for `C=CCn1c(-c2cccc([N+](=O)[O-])c2)cnc1SCC(=O)Nc1cc(C)on1`?
Pf apPOL block: -3; mHTT CaM bind: 21

Results for CC(=O)N(C)c1ccc(NC(=O)COc2ccc(Cl)cc2Cl)cc1 ?
Pf apPOL block: -53; mHTT CaM bind: 26

How did Cc1ccc(C(=O)N2CCC3(CC2)NC(=O)c2cc(F)ccc2N3C)c(C)c1 do in these assays?
Pf apPOL block: 0; mHTT CaM bind: 56*

How did COc1ccccc1NC(=O)N1CCC2(CC1)Nc1ccccc1-n1cccc12 do in these assays?
Pf apPOL block: -6; mHTT CaM bind: 35

How did O[C@H]1C[C@H](c2ccc(Cl)cc2)N(Cc2cccs2)C[C@@H]1n1cc(-c2ccc(F)cc2)nn1 do in these assays?
Pf apPOL block: -2; mHTT CaM bind: 100*

How did Cc1ccc(-c2nc3ncccn3c2Nc2c(C)cccc2C)o1 do in these assays?
Pf apPOL block: -6; mHTT CaM bind: 10

Results for Nc1ccc2nc(C(O)C(O)c3nc4ccc(N)cc4[nH]3)[nH]c2c1 (stereo not drawn) ?
Pf apPOL block: 0; mHTT CaM bind: 37

What do the screens show for `O=C1Nc2ccccc2/C1=C\c1c(Cl)cccc1Cl`?
Pf apPOL block: 2; mHTT CaM bind: 49

How did CC(C)c1ccc(C2Nc3ccc4ncccc4c3C3=C2C(=O)CCC3)cc1 (stereo not drawn) do in these assays?
Pf apPOL block: 1; mHTT CaM bind: 65*

Results for O=C(NC1CCCCC1)C1CCN(c2ncnc3c2oc2ccccc23)CC1 ?
Pf apPOL block: -2; mHTT CaM bind: -7

What do the screens show for `COc1ccc(Nc2nnc(-c3ccc(C(=O)NCCO)cc3)c3ccccc23)cc1`?
Pf apPOL block: -4; mHTT CaM bind: 2

How did Cc1ccc(CN2CCc3nc(N4CCN(c5ccccc5)CC4)ncc3C2)cc1 do in these assays?
Pf apPOL block: 3; mHTT CaM bind: 28

Results for CCC(C)c1ccc(NC(=O)c2cccc(OC)c2)cc1 (stereo not drawn) ?
Pf apPOL block: 3; mHTT CaM bind: -13

How did Cc1ccnc(Nc2nc(-c3c(C)nc4ccccn34)cs2)c1 do in these assays?
Pf apPOL block: -7; mHTT CaM bind: 62*

What do the screens show for `O=C(CSc1nnc(-c2ccco2)c(-c2ccco2)n1)Nc1ccc(Cl)cc1`?
Pf apPOL block: 1; mHTT CaM bind: 99*

Results for CCn1ccc2oc(C)c(C(=O)N3CCN(c4cccc(C)c4C)CC3)c2c1=O ?
Pf apPOL block: -4; mHTT CaM bind: 66*

Results for CCCc1cc2c(=O)c(-c3ccc4c(c3)OCCCO4)c(C)oc2cc1OC ?
Pf apPOL block: -3; mHTT CaM bind: 0

Results for COc1ccc(-c2[nH]nc3c2C2(C(C#N)=C(N)O3)c3ccccc3-c3ccccc32)cc1 ?
Pf apPOL block: -4; mHTT CaM bind: 79*
